Among all 1,200 compounds or so, about 360 (30%) were called active. The rule behind the calls is not given here. Only a sample is shown. Entries with a potency or affinity are not part of this list.

The experiment is described as follows: bacterial growth inhibition, dose response, counter-screen, BacTiter-Glo luminescence, cherry-picked samples (AID 504843).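 Note: growth measured after 8 h incubation at 30 °C.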 As to conditions: BacTiter-Glo ATP luminescence; series mostly up to 15 µM. (Counterscreens check selectivity or assay interference.)
On to `CCO[C@@H]1OC(C(=O)O)=C[C@H](C)[C@H]1CCCO`, for which the compound was classed as inactive.
Next, `O=C(O)C1(C(=O)O)CCC1`: “inactive”; `Cc1occc1C(=O)NCc1cccc(CNC(=O)c2ccoc2C)c1`: “inactive”.
With `O=C(Cn1cc(C(F)(F)F)ccc1=O)OCC(=O)c1ccc[nH]1` the entry was “inactive”.
With `COc1ccc(-c2[nH]nc3c2C(c2ccoc2)C(C#N)=C(N)O3)cc1` (stereo not drawn), the compound was classed as inactive.
For `COc1ccccc1N1CCN(C(=O)c2cc3c(=O)n4ccccc4nc3s2)CC1`, the compound was classed as inactive.
For `C=CCOc1ccccc1CN1CCC(n2nccc2NC(=O)C2CC2)CC1`, the compound was classed as inactive.
For the compound `COc1ccccc1C(=O)Nc1ccnn1C1CCN(Cc2cnn(C)c2)CC1`, the call was inactive.
Next, `COc1ccccc1-c1ccc(=O)n(CC(=O)Nc2ccc(C(=O)N3CCCC3)cc2)n1`: “inactive”; `N#Cc1ccccc1S(=O)(=O)N1CCN(CC(=O)Nc2ccnn2C2CCCC2)CC1`: “inactive”; `C[C@H]1CN([C@@H](C)CO)C(=O)c2cccc(NS(=O)(=O)c3ccc(F)cc3)c2O[C@H]1CN(C)Cc1ccc(Cl)c(Cl)c1`: “inactive”.
With `CNC(=O)CN(c1ccc(C(C)C)cc1)S(C)(=O)=O` the entry was “inactive”.
Next, `CC1CCN(C(=O)C2(NC(=O)Nc3cccc(F)c3)CCCCC2)CC1`: “inactive”; `CCOc1ccc(NC(=O)c2cccc(OC(=S)N3CCC(C)CC3)c2)cc1`: “inactive”; `O=C(N[C@@H](Cc1ccccc1)C(=O)NC1CC1)c1ccc(Cl)cc1`: “inactive”.
Consider `Cc1nc2ccc(C(=O)Nc3ccc4nc[nH]c4c3)cc2[nH]1`, for which the result was inactive.
Next, `CN1C(=O)N(C)C2(c3ccccc3)NC(=O)NC12c1ccccc1` (stereo not drawn): “inactive”; `O=C(CC1SCCNC1=O)Nc1cccc(Cl)c1` (stereo not drawn): “inactive”.
With `COC(=O)CN1C(=O)N/C(=C/c2ccccc2OC)C1=O`, the call was inactive.
With `Nc1nnc(-c2ccc(F)cc2)s1` the entry was “inactive”.
Turning to `O=C(CSc1nnc(-c2ccncc2)s1)Nc1ccc(Cl)c(C(=O)O)c1`, the call was inactive.
Next, `CC(C)c1nnc(NC(=O)CCS(=O)(=O)Cc2ccccc2)s1`: “inactive”; `O=C(COc1ccc2c3c(c(=O)oc2c1)CCCC3)NCc1ccncc1`: “inactive”; `O=C(O)CCC(=O)Nc1sc2c(c1C(=O)Nc1cccc3ccccc13)CCCCC2`: “inactive”.
With `O=C(NCc1ccc(Cl)cc1)c1cccc(NC2=NC3CS(=O)(=O)CC3S2)c1` (stereo not drawn) the entry was “inactive”; with `Cc1onc(C(=O)NCc2ccc(F)cc2)c1[N+](=O)[O-]`, “inactive”; with `O=C(COc1ccc2c3c(c(=O)oc2c1)CCCC3)NCC(O)c1ccccc1` (stereo not drawn), “inactive”.
With `COc1ccc2c3c(c(=O)oc2c1OCC(N)=O)CCCC3` the entry was “inactive”; with `Cc1ccc2c(CC(=O)Nc3ccc(N4CCN(C)CC4)cc3C)coc2c1`, “inactive”; with `CCOCCCNC(=S)NCCNc1nc2ccc(C)cc2cc1C#N`, “inactive”.
Turning to `COc1cc(C(=O)NC(c2ccccc2)c2ccccc2)cc(OC)c1C`, the outcome was inactive.
With `O=C(Cn1c(=O)n(-c2ccc(F)cc2)c(=O)c2sccc21)NC1CCCCC1` the entry was “inactive”; with `O=C(NNc1ncnc2c1cnn2-c1ccccc1)c1cccs1`, “inactive”; with `CC(C)S(=O)(=O)C1=NSC2=NC(=O)/C(=C\c3ccc(-c4cccc(C(=O)O)c4)o3)C(=N)N21`, “inactive”.
Next, `CCc1nc2cc3sc(CC)nc3cc2s1`: “inactive”; `O=C(CCNc1n[nH]c(=O)[nH]c1=O)N1CCCCC1`: “inactive”.
With `C(=N\n1cncn1)/c1ccc(N2CCOCC2)cc1` the entry was “inactive”; with `Cc1cnc(C(=O)OCC(=O)c2ccc(-c3ccccc3)cc2)cn1`, “inactive”.
Regarding `CN(C(=O)COC(=O)c1cccc(S(=O)(=O)N2CCOCC2)c1)C1CCS(=O)(=O)C1` (stereo not drawn), the call was inactive.
With `O=C(OCC(=O)N1CCCC1=O)c1cccc(S(=O)(=O)N2CCOCC2)c1` the entry was “inactive”.
For `Cc1ccc(C(=O)N/C(=C\c2cn(S(=O)(=O)N(C)C)c3ccccc23)C(=O)NCCCN2CCOCC2)cc1`, the compound was classed as inactive.
Next, `COc1ccc(C)cc1S(=O)(=O)N(CC(=O)NC1CCCC1)c1ccc(F)cc1`: “inactive”.
Next, `COc1ccc(S(=O)(=O)N2CCN(CC(=O)Nc3c(C)n[nH]c3C)CC2)cc1OC`: “inactive”.
With `COc1cc(CNCc2ccccn2)ccc1OCc1c(Cl)cccc1Cl` the entry was “inactive”.
As to `Cc1nn(-c2ccccc2)c(Cl)c1/C=N/NC(=O)c1ccccc1NS(=O)(=O)c1cccs1`, the result was inactive.
In the case of `CCOC(=O)c1c(NC(=O)C2C3C=CC(C3)C2C(=O)O)sc2c1CCC(C)C2` (stereo not drawn), the call was inactive.
Next, `COc1ccc(OC)c(S(=O)(=O)N2CCC(C(=O)NC3CC3)CC2)c1`: “inactive”.
Next, `COc1ccc(S(=O)(=O)N2CCC(C(=O)N3CCN(C)CC3)CC2)cc1Cl`: “inactive”; `COc1cccc(C(=O)N(CN2CCCC2=O)c2cccc(Cl)c2)c1OC`: “inactive”; `COc1ccc(S(=O)(=O)NCCSCc2ccco2)cc1Cl`: “inactive”.
With `NS(=O)(=O)c1cc(C(=O)O)c(NCc2ccco2)cc1Cl` the entry was “inactive”; with `CS(=O)(=O)c1ccc([C@@H](O)[C@@H](CF)NC(=O)C(Cl)Cl)cc1`, “inactive”; with `CCC[C@@H]1C[C@@H](C(=O)N[C@H]([C@@H](C)O)[C@H]2O[C@H](SC)[C@H](O)[C@@H](O)C2O)N(C)C1` (stereo partly drawn), “inactive”.
For `O=C(O)CCc1ccc(-c2cccs2)o1`, the outcome was inactive.
Next, `c1ccc(CC2=NCCN2)cc1`: “inactive”; `Cc1ccc2[nH]c(=O)c(CNS(=O)(=O)c3ccccc3)c(-c3ccccc3)c2c1`: “inactive”; `Cc1ccccc1Nc1nnc(C)c(=O)[nH]1`: “inactive”.
Regarding `Cc1cccc(-c2onc3ccc(C4(C)OCCO4)cc23)c1`, the result was inactive.
Next, `COc1ccc(/C=N/NC(=O)COc2cc(C)cc(C)c2)cc1COC(C)=O`: “inactive”.
For `CCn1c(SCC(=O)NC2CCCCC2)nnc1-c1cccnc1`, the call was inactive.
With `Cc1ccc(NC(=O)CSc2nccn2C)cc1F` the entry was “inactive”; with `Cc1ccc(N2CC(C(=O)Nc3cc(C(F)(F)F)ccc3N3CCCC3)CC2=O)cc1` (stereo not drawn), “inactive”; with `CCOCCCNC(=O)C(c1ccc(C)cc1)N(Cc1cccs1)C(=O)c1ccccc1O` (stereo not drawn), “inactive”.
For `COc1ccc(OC)c(C(=O)CSc2nnc(-c3cccs3)o2)c1`, the compound was classed as inactive.
With `O=C(Nc1ccc(C(=O)O)cc1)/C(=C\C=C\c1ccccc1)NC(=O)c1ccccc1Br` the entry was “inactive”; with `Cc1noc(NS(=O)(=O)c2ccc(NC(=O)c3ccoc3C)cc2)c1C`, “inactive”.
Next, `O=C(O)c1ccn(COc2ccc(Br)cc2)n1`: “inactive”; `Cc1ccc(NC(=O)c2cc(N3C(=O)C4CC=CCC4C3=O)ccc2N2CCOCC2)cc1Cl` (stereo not drawn): “inactive”.
Next, `CCOc1ccc(N(CC(=O)NCc2ccc(OC)cc2)S(=O)(=O)c2c(C)[nH]c(=O)[nH]c2=O)cc1`: “inactive”.
Consider `CN1CCc2c(sc3nc(SCC(=O)N4CCOCC4)nc(N)c23)C1`, for which the compound was classed as inactive.
`Cc1cc(C)c(C#N)c(Oc2ccccc2Br)n1`: the compound was called inactive.
Next, `Cc1nnc(Nc2ccc(Cl)c(C(F)(F)F)c2)[nH]c1=O`: “inactive”; `CC(/C=N/NC(=O)c1n[nH]c2c1CCC2)=C\c1ccccc1`: “inactive”; `CCCN=C1N(CC)C[C@@H]2[C@@H]3C(=O)N(C)C(=O)[C@@H]3[C@](Cc3ccccc3)(C(=O)OC)N12`: “inactive”.
With `O=C(CCCc1nc2ccccc2s1)NC1CCOC1=O` (stereo not drawn) the entry was “inactive”; with `Cc1cccc(CS(=O)(=O)c2ncc(Cl)c(C(=O)Nc3nnc(C(C)C)s3)n2)c1`, “inactive”; with `Cc1cccc(NC(=O)CN(c2ccc(F)cc2)S(C)(=O)=O)c1`, “inactive”.
With `O=C(C[C@H]1C[C@H](C(=O)N2CCOCC2)[C@@]2(CCC3CCCC3)c3[nH]c4cc(-c5ccco5)ccc4c3CCN2C1=O)NCCCn1ccnc1` the entry was “inactive”; with `CC(=O)Nc1ccc(/C=N/N2CCCCC2)cc1`, “inactive”.
For `Cc1ccc(/C=C2/C(=N)N3N=C(CC(=O)N4CCCC4)SC3=NC2=O)o1`, the compound was called inactive.
As to `C=CCN1C(=O)c2ccc(C(=O)N3CCC(C(N)=O)CC3)cc2C1=O`, the compound was called inactive.
With `CC(NC(=O)c1ccc([N+](=O)[O-])o1)C12CC3CC(CC(C3)C1)C2` (stereo not drawn) the entry was “inactive”; with `CC(C)N1CCc2c(sc(NC(=O)c3ccc(S(=O)(=O)N4CCc5ccccc54)cc3)c2C(N)=O)C1`, “inactive”; with `Cc1ccc2nc(C(=O)O)c(C(=O)O)nc2c1`, “inactive”.
With `NC(=O)Cn1c(-c2nonc2N)nc2ccccc21` the entry was “inactive”; with `CC(C)c1nn2c(=O)cc(CSc3ccccc3NC(=O)c3ccccc3F)nc2s1`, “inactive”.
With `COc1ccc(-n2c(Cc3cccn3C)nnc2SCC(=O)NCc2ccc(F)cc2)cc1` the entry was “inactive”; with `CC(=O)c1ccc(NC(=O)CSc2nnc(C3CC3)n2C2CC2)cc1`, “inactive”.
In the case of `Cc1ccc2cc(CCNC(=O)C(=O)c3c(C)[nH]c4ccccc34)c(=O)[nH]c2c1`, the compound was classed as inactive.
Next, `O=C(Nc1ccc(F)cc1)Nc1cc(S(=O)(=O)N2CCOCC2)ccc1N1CCCC1`: “inactive”; `O=C(/C=C/c1ccccc1)Nc1cc(S(=O)(=O)N2CCOCC2)ccc1N1CCCC1`: “inactive”; `CC(Sc1ccsc1[N+](=O)[O-])C(=O)N1CCN(c2ccccn2)CC1` (stereo not drawn): “inactive”.
As for `Nc1ccn(CC(=O)N2CCN(c3ccccn3)CC2)c(=O)n1`, the call was inactive.
Next, `COC(CNc1ncnc2sc(-c3ccccc3)cc12)OC`: “inactive”; `Cc1cccc(-c2nnc(-c3cccc(NC(=O)Cc4cccs4)c3)o2)c1`: “inactive”; `O=C(CSc1nnc(-c2cccnc2)o1)Nc1ccc(Cl)cc1`: “inactive”.
With `CSc1cccc(NC(=O)CN(C)S(=O)(=O)c2cnc[nH]2)c1` the entry was “inactive”.
Next, `C[C@H](NC(=O)c1nc[nH]c1C(=O)NCCCCCNC(=O)OC(C)(C)C)c1ccccc1`: “inactive”; `CC1CCN(C(=O)c2[nH]cnc2C(=O)N[C@@H](C)C(=O)OC(C)(C)C)CC1`: “inactive”.
Regarding `CCCCCCCN(c1ccccc1)[C@@H]1C[C@H]2CCCC(=O)N3CC[C@@H](C1)[C@@H]23`, the outcome was inactive.
With `CCOC(=O)c1c(C)[nH]c(C(=O)N(C)Cc2cccc(OC)c2OC)c1C` the entry was “inactive”; with `O=C1CN2C(=Nc3ccc(Br)cc3C2c2ccccc2)CCN1` (stereo not drawn), “inactive”.
With `CC[C@H]1OC(=O)[C@H](C)[C@@H](O[C@H]2C[C@@](C)(OC)[C@@H](O)[C@H](C)O2)[C@H](C)[C@@H](O[C@@H]2O[C@H](C)C[C@H](N(C)C)[C@H]2O)[C@](C)(O)C[C@@H](C)CN(C)[C@H](C)[C@@H](O)[C@]1(C)O` the entry was “inactive”.
